Assay results reported in PubChem BioAssay (EPA / NIEHS).
Activity calls are given as the source filed them. The calls were made as follows: active = hit-call score of the fitted dose curve at least 0.9, where 1 is the maximum; inactive = score below 0.9.

experiment: ATG_GLI_CIS: Attagene CIS-FACTORIAL HepG2 Assay for human Zinc Finger Protein GLI1 (AID 2282945); details: HepG2, Attagene cis-factorial reporter mRNA, GLI element; actives raise or lower the signal
Description: ATG_CIS is a cell-based, multiplexed-readout assay that uses HepG2, a human liver cell line, with measurements taken at 24 hours after chemical dosing in a 24-well plate.ATG_GLI_CIS is one of 52 assay component(s) measured or calculated from the ATG_CIS assay. It is designed to make measurements of mRNA induction, a form of inducible reporter, as detected with fluorescence intensity signals by Reverse transcription polymerase chain reaction (RT-PCR) and Capillary electrophoresis technology.Data from the assay component ATG_GLI_CIS was analyzed into 1 assay endpoint. This assay endpoint, ATG_GLI_CIS, was analyzed with bidirectional fitting relative to DMSO as the negative control and baseline of activity. Using a type of inducible reporter, measures of mRNA for gain or loss-of-signal activity can be used to understand the reporter gene at the transcription factor-level as they relate to the gene GLI1. Furthermore, this assay endpoint can be referred to as a primary readout, because this assay has produced multiple assay endpoints where this one serves a reporter gene function. To generalize the intended target to other relatable targets, this assay endpoint is annotated to the dna binding intended target family, where the subfamily is zinc finger.
Human liver HepG2 cells are transiently transfected with multiple reporter transcription units (MRTUs) in 6-well plates using FuGene 6 reagent (Roche; 3 ml FuGene/1 mg DNA). The MRTU constructs are regulated by a cis-regulating element (promoter). […] A major difference between the CIS and TRANS system is that in CIS activities of endogenous TFs are measured, whereas the TRANS assay evaluates changes in activities of exogenous, chimeric NR-Gal4 proteins. […] At the end of 24 hour incubation, total RNA was isolated using TriZol reagent (Invitrogen). The isolated RNA is then reverse-transcribed using oligo(dT) primer and Mo-MLV reverse transcriptase (Invitrogen) with DNAse I (Ambion) treatment for 30 min. The one-tenth of the produced cDNA was amplified by PCR using Taq DNA polymerase (Invitrogen) and two reporter sequence-specific primers. The PCR products were fluorescently labeled by primer extension with 6-arboxyfluorescein (6-FAM) 5'-labeled reporter sequence-specific primer (2 min at 95 C, 20 s at 68 C and 10 min at 72 C) and these products were digested with 5U of HpaI (New England Biolabs) for 2h at 37 C. The fragments were purified using Qiaquick PCR columns (Qiagen), analyzed on an ABI 3130xL genetic analyzer (Applied Biosystems) with peak positions identified by using a set of X-rhodamine (ROX)-labeled MapMarker1000 molecular weight standards (BioVentures). The raw capillary electrophoresis data was processed using Attagraph software (Attagene).

Structure (SMILES)	AC50	outcome
CCCCCCCCCc1ccc(OCCO)cc1	21.4 µM (active)	–
C=C(C)C(=O)OCC(F)(F)C(F)(F)C(F)(F)C(F)F	–	inactive
O=S(=O)(O)c1ccc(Cl)cc1	–	inactive
O=C(Cl)c1ccc(Cl)cc1Cl	–	inactive
OCCCCC(F)(F)C(F)(F)C(F)(F)C(F)(F)F	–	inactive
OCC(O)CC(F)(F)C(F)(F)C(F)(F)C(F)(F)F (stereo not given)	–	inactive
CC1=CCC2C(=O)OC(=O)C2C1 (stereo not given)	–	inactive
FC(F)(F)C(F)(F)C(F)(F)C(F)(F)C(F)(F)C(F)(F)CC[Si](Cl)(Cl)Cl	–	inactive
O=C1C=CC(=O)N1c1ccccc1	–	inactive
C[Si](Cl)(Cl)CCC(F)(F)C(F)(F)C(F)(F)C(F)(F)C(F)(F)C(F)(F)F	–	inactive
Oc1ccc(C2(c3ccc(O)c(C4CCCCC4)c3)CCCCC2)cc1C1CCCCC1	–	inactive
O=C1OC(=O)c2ccc3c4c(ccc1c24)C(=O)OC3=O	–	inactive
FC(F)(F)C(F)(F)C(F)(F)C(F)(F)C(F)(F)C(F)(F)C(F)(F)CCI	–	inactive
CCN=C1C=CC(=C(c2ccc(N(CC)CC)cc2)c2ccc(N(CC)CC)cc2)c2ccccc21	5.55 µM (active)	–
Cc1ccc(O)c(-n2nc3ccccc3n2)c1	–	inactive
O=C1C=CC(=O)N1c1ccc(Cc2ccc(N3C(=O)C=CC3=O)cc2)cc1	–	inactive
COC(F)(C(F)F)C(F)(F)F (stereo not given)	–	inactive
O=C=Nc1cccc2c(N=C=O)cccc12	–	inactive
NCC(F)(F)C(F)(F)C(F)(F)C(F)(F)C(F)(F)C(F)(F)F	–	inactive
CC(C)C(=O)OCc1ccccc1	–	inactive

Structure (SMILES)	AC50	outcome
CC(=O)c1ccccc1N	–	inactive
O=c1cccc[nH]1	–	inactive
C[Si](C)O[Si](C)C	–	inactive
CN(C)C(C)(C)CO	–	inactive
CCCCCCCC/C=C\CCCCCCCC(=O)OCC(O)CO (stereo not given)	–	inactive
C=C(C)CCCC	–	inactive
CNS(=O)(=O)C(F)(F)C(F)(F)C(F)(F)C(F)(F)C(F)(F)C(F)(F)C(F)(F)C(F)(F)F	–	inactive
Cc1cccc(C)n1	–	inactive
CCCCCCCCCCCCCCCCC	–	inactive
O=C(O)CCC(F)(F)C(F)(F)C(F)(F)C(F)(F)C(F)(F)C(F)(F)C(F)(F)F	–	inactive
O=C=NCc1cccc(CN=C=O)c1	–	inactive
CN(N=O)C(=O)N[C@@H]1[C@@H](O)[C@H](O)[C@@H](CO)O[C@@H]1O	–	inactive
CC(C)(C)c1cc(Cc2cc(C(C)(C)C)c(O)c(C(C)(C)C)c2)cc(C(C)(C)C)c1O	–	inactive
CCN(CC)c1ccc2c(c1)Oc1cc(N(CC)CC)ccc1C21OC(=O)c2ccccc21	–	inactive
NCC(F)(F)C(F)(F)C(F)(F)C(F)(F)C(F)(F)C(F)(F)C(F)(F)C(F)(F)F	–	inactive
C[C@]12CC[C@H]3C(=CCc4cc(O)ccc43)[C@@H]1CCC2=O	–	inactive
O=C(Cl)C(F)(F)C(F)(F)C(F)(F)C(F)(F)C(F)(F)C(F)(F)C(F)(F)F	–	inactive
Cc1cnccn1	–	inactive
Nc1cccnc1N	–	inactive
Cc1ccc(S(=O)(=O)C(I)I)cc1	6.16 µM (active)	–
